proKLK7 act = proKLK7 (human) activation, primary screen. AID 652039. 370,000 compounds, 0.9% hits. purified proKLK7, EDANS-DABCYL substrate fluorescence; 100% is mature enzyme control, 0% vehicle. activation, % at 7 µM. P49862;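 active = activation above the mean of all tested compounds plus 3 SD, computed per campaign excluding outliers beyond control limits, cut at about 13% in these data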
DSG3 Ab inh = blocks pemphigus antibody binding to human desmoglein-3; P32926; DSG3-coupled beads, scFv-anti-DSG3-GFP binding, flow cytometry; hits give low values; binding (percent of control), % at 10 µM; 310,000 compounds, 0.48% hits; AID 588358;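 active = binding more than 3 SD below its plate's average and above zero; inconclusive = below that plate limit but binding exactly zero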;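 note: hits lower antibody fragment binding to DSG3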
ADAM10 inh = inhibitors of human ADAM10; O14672; recombinant ADAM10, EDANS/DABCYL FRET peptide cleavage, 3 h; inhibition, % at 7 µM; 370,000 compounds, 0.62% hits; AID 720582;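 active = inhibition above a per-campaign cutoff equal to the mean of compounds falling between control-based bounds plus 3 SD, cut at about 20% in these data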
rCAG binder = molecules binding r(CAG) RNA repeats. r(CAG) RNA repeat, TO-PRO-1 dye displacement fluorescence. inhibition, % at 3 µM. 370,000 compounds, 1.3% hits. AID 651821;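 active = inhibition above the plate cutoff, the mean of all test compounds on that plate plus 3 SD, cut at about 35% in these data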;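 note: higher means more dye released from RNA so lower well fluorescence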
ADAM17 inh = ADAM17 inhibition, QFRET primary screen. P78536. 370,000 compounds, 0.83% hits. AID 720648. recombinant ADAM17, EDANS/DABCYL FRET peptide cleavage. inhibition, % at 6.95 µM;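 active = inhibition above the mean of compounds lying between control limits plus 3 SD, set per campaign, cut at about 8.5% in these data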
Target sequence (P78536 215-824 limits assumed): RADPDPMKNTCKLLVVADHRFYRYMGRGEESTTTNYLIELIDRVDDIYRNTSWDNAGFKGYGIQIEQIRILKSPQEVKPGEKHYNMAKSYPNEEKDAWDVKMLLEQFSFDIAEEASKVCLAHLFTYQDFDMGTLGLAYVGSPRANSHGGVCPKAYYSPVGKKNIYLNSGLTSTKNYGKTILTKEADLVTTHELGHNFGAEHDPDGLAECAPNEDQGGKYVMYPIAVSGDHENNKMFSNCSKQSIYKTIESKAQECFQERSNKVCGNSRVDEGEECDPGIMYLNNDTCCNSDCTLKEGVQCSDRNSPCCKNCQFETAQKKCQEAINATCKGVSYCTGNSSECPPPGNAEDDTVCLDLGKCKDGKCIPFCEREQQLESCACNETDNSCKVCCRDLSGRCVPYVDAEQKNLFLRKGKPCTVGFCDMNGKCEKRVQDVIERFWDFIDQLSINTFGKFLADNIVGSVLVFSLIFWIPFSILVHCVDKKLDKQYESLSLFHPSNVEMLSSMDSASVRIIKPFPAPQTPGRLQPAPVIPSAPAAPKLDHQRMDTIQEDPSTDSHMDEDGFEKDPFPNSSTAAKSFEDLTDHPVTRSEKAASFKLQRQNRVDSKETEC
MPTP block = blocks calcium-induced mitochondrial swelling. isolated mouse mitochondria, Ca2+ swelling absorbance, 30 min. inhibition, % at 10 µM. 360,000 compounds, 1.4% hits. AID 602449;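 active = inhibition of 50% or more, scaled per plate between neutral and stimulator controls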
proKLK7 act conf = proKLK7 activation, confirmation; shares compounds with proKLK7 act; purified proKLK7, EDANS-DABCYL substrate fluorescence; scaled: vehicle 0, mature enzyme 100; activation, % at 7 µM; 3,200 compounds, 68% hits; AID 686949;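 active = activation, as change over the incubation, above the mean of all tested compounds plus 3 SD, cut at about 13% in these data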
EDANS interfere = counter-screen for kallikrein-7 activators: EDANS-DABCYL optical interference; activation, % at 7 µM; AID 686952; 3,200 compounds, 80% hits; EDANS-DABCYL substrate fluorescence interference, no enzyme, 4 h; solvent 0%, active enzyme control 100%; shares compounds with proKLK7 act;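 active = activation above the all-compound mean plus 3 SD, ignoring values outside control-based bounds, cut at about 4.8% in these data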;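 note: value is the 4 h activation minus the activation read at time zero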
EDANS interf = optically interferes with EDANS-DABCYL fluorescence, kallikrein-7 activator counter-screen; shares compounds with proKLK7 act; EDANS-DABCYL peptide fluorescence interference, no enzyme; EC50, µM; 250 compounds, 20% hits; AID 720493;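 active = compounds that raise the fluorescence signal in this interference counterscreen, with EC50 at or below 10 µM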;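 note: intact quenched peptide substrate alone read at 355 nm excitation and 520 nm emission; signal is fluorescence gain from T0 to T4 after four hours at room temperature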
Each line names hits and unclear results; the compound was inactive in the other large screens (follow-up assays come after a bar, where shown). Most compounds without a hit are left out; they make up all but 4.7% or so of the library.

COc1ccccc1N(C)S(=O)(=O)c1ccc(C(=O)Nc2cccc(S(=O)(=O)N3CCOCC3)c2)cc1	none
C[C@H]1C2CC(OC(=O)NCc3ccc(Cl)cc3)C(C2)[C@H]2CCCCN21 (some centres undefined)	none (no result: DSG3 Ab inh, MPTP block)
COc1ccc(NC(=O)Nc2ccon2)cc1OC	none (no result: DSG3 Ab inh)
CCOC(=O)C1CCN(C(=O)c2cc3c(=O)n4ccccc4nc3n2C)CC1	proKLK7 act 78.0 | proKLK7 act conf 64.1 | EDANS interfere 64.2
CC(=O)c1cc2cc(O)ccc2o1	proKLK7 act 83.0 (no result: DSG3 Ab inh) | proKLK7 act conf 70.6 | EDANS interfere 64.0
CCC(O)c1cnc(OCc2ccccc2)nc1OCc1ccccc1 (centres undefined)	none
COc1ccc(COc2cc(-c3cccc(OC)c3)nc3ccc(NC(C)=O)cc23)cc1	proKLK7 act 17.9 | proKLK7 act conf inactive | EDANS interfere inactive
Cc1nc2sc(C(=O)O)c(N)c2c2c1COC(C)(C)C2	DSG3 Ab inh inconclusive
CCCNC(=S)Nc1ccc(Cl)cc1Cl	none
CC(C)OCCCNC(=O)COc1ccc2oc3c(c2c1)CCCC3	none
O=C(ONC(=O)C1C2C=CC(C2)C1C(=O)NOC(=O)c1ccccc1)c1ccccc1 (centres undefined)	proKLK7 act 45 | proKLK7 act conf inactive | EDANS interfere inactive
Cc1cc2cc3c(=O)[nH]c(=O)nc-3n(CC(O)C(O)C(O)CO)c2cc1C (centres undefined)	proKLK7 act 47.6 | proKLK7 act conf 61.4 | EDANS interfere 70.5
CCSC1OC(C(COC(C)=O)OC(C)=O)C(OC(C)=O)C1NC(C)=S (centres undefined)	none
CC(=O)N1CC(C)Sc2ccc(S(=O)(=O)NCCc3ccccc3)cc21 (centres undefined)	none
O=C1C(N2CCOCC2)=Cc2cccc3cccc1c23	none
CNC(=O)NC(=O)C(C)OC(=O)c1c2c(nc3ccccc13)/C(=C/c1cccs1)CC2 (centres undefined)	proKLK7 act 50.1 | proKLK7 act conf 85.4 | EDANS interfere 73.2
COC(=O)c1c(NC(=O)COc2ccc(Cl)cc2)sc2c1CC(C)(C)NC2(C)C	none
CCNC(=O)N1CCN(c2ccc(N3CCN(Cc4ccccc4)[C@@H](C)C3)c(C)c2)[C@H](C)C1	none (no result: DSG3 Ab inh, MPTP block)
Cn1c(C(=O)O)cc2c(=O)n3ccccc3nc21	proKLK7 act 58.3 | proKLK7 act conf 70.5 | EDANS interfere 78.6
CCOP(=O)(OCC)C(NC(=O)c1cccs1)C(F)(F)F (centres undefined)	proKLK7 act 167 | proKLK7 act conf 241 | EDANS interfere 247
COc1ccc(NC(=O)COC(=O)c2c(NC(C)=O)sc(C)c2C)cc1	proKLK7 act 25.9 | proKLK7 act conf inactive | EDANS interfere inactive
Cc1[nH][nH]c(=O)c1C(c1ccc(-c2ccc(F)cc2)o1)c1c(C)[nH][nH]c1=O	none
NNc1nnc(-c2ccccc2)c(-c2ccccc2)n1	none
Cc1nc2ccc(NC(=O)N3CCCCC3)cc2nc1C	proKLK7 act 35 | proKLK7 act conf 69 | EDANS interfere 57 | EDANS interf inactive
O=C(NC(CC1=CCCCC1)c1ccccc1)C(F)(F)F (centres undefined)	none (no result: DSG3 Ab inh, MPTP block)
O=C(Oc1ccc2ccc(=O)oc2c1)c1ccco1	proKLK7 act 180, DSG3 Ab inh inconclusive | proKLK7 act conf 705 | EDANS interfere 729
Cc1ccc(-c2cc(C(=O)O)c3ccccc3n2)s1	proKLK7 act 54 | proKLK7 act conf 63 | EDANS interfere 71
O=C(/C=C/NNC(=O)c1ccccc1)c1ccc(Br)cc1	none

Compound activity deposited in PubChem BioAssay by several laboratories.
